Assay results: PubChem BioAssay
Activity calls are given as the source filed them.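 Rule for the calls, unless noted: active = fluorescence slope higher than the sample average by over 3 SD (cut at about -0.22 in these data, passing the limit was not always enough); inactive = the rest.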

Columns and labels:
[1] = inhibitors of TNFa-induced NFkB p65 translocation, primary screen, imaging, HUVEC, MLSMR starter and 10KST1 sets (AID 438;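 active = inhibition above 20% together with a positive visual image hit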;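 note: compound added about 3h40 before a 20 min TNFalpha stimulation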;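 for inhibition: signal is the nuclear over cytoplasmic p65 intensity ratio per well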); settings: HUVEC TNFa-induced p65 nuclear translocation; cell count: measured here: nuclei count (cytotoxicity indicator), at 2.08 µM; inhibition: at 2 µM, stronger effect = higher value, 0% TNFa-plus-vehicle, 100% no-TNFa wells
[2] = inhibitors of mutant huntingtin aggregation, primary screen, imaging, exon1htt(103Q)mCFP cells, high-content imaging (AID 483;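 active = visual image review flags a hit and inhibition of aggregation exceeds 20%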;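 note: compound exposure lasted 3 days before fixation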;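 for nuclei count: percent of the per-plate median nuclei count of sample wells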); settings: exon1htt(103Q)mCFP cell line, aggregate imaging, at 2 µM; inhibition of aggregation: stronger effect = higher value; nuclei count: measured here: cell count, toxicity
[3] = inhibitors of E-selectin induction by TNFa, primary screen, imaging, HUVEC, immunofluorescence, MLSMR starter and 10KST1 sets (AID 487;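 active = visually confirmed hit in the image check and inhibition above 20%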;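 for inhibition: signal is fraction of cell area covered by stained E-selectin grains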;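 for nuclei count: 100% = median nuclei count of all wells on the same plate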); settings: HUVEC TNFalpha-induced E-selectin immunofluorescence imaging, at 2 µM; inhibition: stronger effect = higher value; nuclei count: measured here: cell number, toxicity
[4] = molecular target: Voltage-gated potassium channel subunit beta-2 (Rattus norvegicus) (UniProt P62483); experiment: KvBeta enzyme negative modulators, primary screen, biochemical, NADPH fluorescence (AID 622); settings: recombinant KvBeta, 4-cyanobenzaldehyde reduction, at 10 µM, stronger effect = higher value;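 note: slope of raw intensity against log time taken from 70 to 1610 s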
[5] = molecular target: Voltage-gated potassium channel subunit beta-2 (Rattus norvegicus) (UniProt P62483); experiment: KvBeta positive modulators, primary screen, biochemical, NADPH fluorescence (AID 623;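 active = NADPH fluorescence slope more negative than the mean of all samples by about 3 SD, 99.7% confidence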;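 note: fluorescence intensity change per second fitted from 20 to 320 s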); settings: Recombinant KvBeta, NADPH fluorescence decrease slope, 10 min; at 10 µM; stronger effect = lower value
[6] = molecular target: Alpha-2C adrenergic receptor (Homo sapiens) (UniProt P18825); experiment: modulators of alpha2C/GIRK thallium flux, primary screen, cell-based, HEK293 alpha2C/GIRK1/2 (AID 624;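 active = fluorescence slope after compound addition differing from the mean of all screened samples at 99.7% confidence, in either direction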;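 note: slope of fluorescence ratio to pre-addition baseline per second over 15 to 24 s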); settings: thallium flux BTC fluorescence, at 10 µM, actives lie on both sides
[7] = inhibitors of Sendai virus-induced IRF3 signaling, primary screen, TLR/RLR signaling modifier project, cell-based, Sendai virus stimulus, luciferase, 10K MLSCN set (AID 602276;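 active = inhibition at or above 50% at 10 µM; inactive = inhibition below 50%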;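 note: firefly luciferase from ISG56 promoter only with Renilla not read in this screen; 0% = Sendai virus plus DMSO and 100% = medium plus DMSO without virus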); settings: HEK293 RL24 IRF3 luciferase reporter, at 10 µM, stronger effect = higher value
[8] = inhibitors of poly I:C-induced TLR3 signaling, primary screen, cell-based, poly I:C stimulus, luciferase, 10K MLSCN set (AID 602277;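 active = inhibition of the reporter signal at or above 50%; inactive = inhibition below 50%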); settings: HEK293-TLR3 RL24 IRF3 luciferase reporter, at 10 µM, stronger effect = higher value

Sequence of Voltage-gated potassium channel subunit beta-2 (Rattus norvegicus) (P62483 whole entry, looked up): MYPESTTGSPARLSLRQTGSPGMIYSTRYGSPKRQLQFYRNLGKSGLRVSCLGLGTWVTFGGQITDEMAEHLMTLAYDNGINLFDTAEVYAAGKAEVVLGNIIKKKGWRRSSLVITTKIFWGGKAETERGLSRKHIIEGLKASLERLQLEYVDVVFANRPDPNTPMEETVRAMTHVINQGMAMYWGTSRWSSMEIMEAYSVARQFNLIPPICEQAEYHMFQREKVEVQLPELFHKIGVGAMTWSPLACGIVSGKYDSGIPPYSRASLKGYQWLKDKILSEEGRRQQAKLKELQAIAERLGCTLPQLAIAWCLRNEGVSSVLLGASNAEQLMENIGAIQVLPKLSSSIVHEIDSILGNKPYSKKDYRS
Sequence of Alpha-2C adrenergic receptor (Homo sapiens) (P18825 whole entry, looked up): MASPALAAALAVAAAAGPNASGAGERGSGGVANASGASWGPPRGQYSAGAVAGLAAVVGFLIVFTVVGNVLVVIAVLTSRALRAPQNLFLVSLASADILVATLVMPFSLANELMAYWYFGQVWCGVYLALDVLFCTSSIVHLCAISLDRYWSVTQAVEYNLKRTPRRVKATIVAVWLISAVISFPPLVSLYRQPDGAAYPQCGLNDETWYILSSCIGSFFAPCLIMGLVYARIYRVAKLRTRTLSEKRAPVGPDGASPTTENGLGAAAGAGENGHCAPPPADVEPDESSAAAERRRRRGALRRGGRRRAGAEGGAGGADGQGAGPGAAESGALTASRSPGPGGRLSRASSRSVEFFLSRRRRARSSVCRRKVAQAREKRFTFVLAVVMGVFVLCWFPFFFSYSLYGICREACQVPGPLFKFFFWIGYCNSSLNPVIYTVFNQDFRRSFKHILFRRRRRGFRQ

SMILES | cell count [1] | inhibition [1] | inhibition of aggregation [2] | nuclei count [2] [%] | inhibition [3] | nuclei count [3] [%] | fluorescence slope [4] | NADPH fluorescence slope [5] | slope [6] | inhibition [7] | inhibition [8]
CCOc1cc(C2/C(=C(/O)c3ccc(OC(C)C)cc3)C(=O)C(=O)N2CCCOC)ccc1O (stereo not drawn) | 714 | -7.5% (inactive) | -20.2% (inactive) | 111 | -120% (inactive) | 111 | -0.513 (inactive) | 2e-05 (inactive) | 0.00381 (inactive) | 12.7% (inactive) | 14.8% (inactive)
O=C(CN1CCN(c2nc(-c3ccccc3)cs2)CC1)Nc1ccc2c(c1)OCO2 | 529 | -11.3% (inactive) | -0.3% (inactive) | 106 | -77.7% (inactive) | 146 | -0.518 (inactive) | 1.7e-05 (inactive) | 0.00563 (inactive) | -2.24% (inactive) | -3.31% (inactive)
CC(C)CC(=O)N1CCN(S(=O)(=O)c2ccc(F)cc2)CC1 | 662 | 7.7% (inactive) | -7.6% (inactive) | 105 | 34.7% (inactive) | 86.5 | -0.401 (inactive) | 2e-05 (inactive) | 0.00623 (inactive) | -4.5% (inactive) | -11.7% (inactive)
C=CCSc1nc2c(c(=O)[nH]c(=O)n2C)n1CC | 570 | -3% (inactive) | 6.3% (inactive) | 36.2 | -48% (inactive) | 96.3 | -0.499 (inactive) | -2.4e-05 (inactive) | 0.00669 (inactive) | -5.1% (inactive) | 22.4% (inactive)
CCOc1ccccc1C1CC(c2ccc(Br)cc2)Nc2nc(N)nn21 (stereo not drawn) | 593 | 6.9% (inactive) | 19.2% (inactive) | 94.5 | -14.1% (inactive) | 107 | -0.512 (inactive) | -4.3e-05 (inactive) | 0.0067 (inactive) | 18.7% (inactive) | 33.7% (inactive)
COc1ccc2ccccc2c1CN1CCCC(CO)C1 (stereo not drawn) | 745 | 3.4% (inactive) | 4.4% (inactive) | 110 | 53% (inactive) | 97.2 | -0.422 (inactive) | -8.2e-05 (inactive) | 0.00503 (inactive) | 16% (inactive) | 35.4% (inactive)
CCOC(=O)Cn1c(S(=O)(=O)Cc2ccccc2)nc2ccccc21 | 811 | 5.5% (inactive) | -22.5% (inactive) | 110 | -135% (inactive) | 127 | -0.579 (inactive) | -1.4e-05 (inactive) | 0.00594 (inactive) | 9.42% (inactive) | 30.4% (inactive)
CC(=O)c1ccc(NC(=O)c2cc(CC(C)C)on2)cc1 | 572 | -2.3% (inactive) | 23.3% (inactive) | 97.8 | -3% (inactive) | 104 | -0.606 (inactive) | -2.3e-06 (inactive) | 0.00654 (inactive) | -32.2% (inactive) | -78% (inactive)
CCN1CCN(c2nc3c(c(=O)n(C)c(=O)n3C)n2CCSc2ncccn2)CC1 | 295 | -0.5% (inactive) | -7.5% (inactive) | 97.8 | -130% (inactive) | 116 | -0.506 (inactive) | -9.3e-06 (inactive) | 0.00522 (inactive) | 0.292% (inactive) | 13% (inactive)
CCOC(=O)N1CCC(NC(=O)CCC(=O)N2CC(C)Oc3ccc(Cl)cc32)CC1 (stereo not drawn) | 326 | 12.5% (inactive) | -2.6% (inactive) | 81.9 | 13.6% (inactive) | 89 | -0.369 (inactive) | -5e-05 (inactive) | 0.00486 (inactive) | 7.09% (inactive) | 6.64% (inactive)
COc1ccc(-c2c(=O)n(OCc3ccccn3)c3ccccc3[n+]2[O-])cc1OC | 398 | 3.3% (inactive) | -10.4% (inactive) | 104 | -22.9% (inactive) | 110 | -0.385 (inactive) | -3.7e-09 (inactive) | 0.00593 (inactive) | -2.61% (inactive) | -16.8% (inactive)
O=C(OCCN=C1NS(=O)(=O)c2ccccc21)C1CC(=O)N(c2ccc(Cl)cc2)C1 (stereo not drawn) | 354 | 2.7% (inactive) | -0.2% (inactive) | 118 | -44.7% (inactive) | 107 | -0.448 (inactive) | 2.4e-05 (inactive) | 0.00337 (inactive) | 6.2% (inactive) | 23.6% (inactive)
CCOCCn1c(CN2CCC(Cc3ccccc3)CC2)nc2c1c(=O)n(C)c(=O)n2C | 598 | 10.6% (inactive) | 25.3% (inactive) | 84.1 | 7.1% (inactive) | 108 | -0.473 (inactive) | -2.3e-05 (inactive) | 0.00435 (inactive) | 19.8% (inactive) | 22.9% (inactive)
